The values below come from PubChem BioAssay.

“And” between values parts separate entries of the source, which are not always exact repeats. Equal values may be shown once. A structure can be active in one record and inactive in another. The source made the active and inactive calls.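 Rule for the calls, unless noted: active = thallium flux through the channel raised or lowered by more than 3 SD from vehicle-only wells, actives on both sides; inactive = the rest.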

Assay [1] can be described thus: stimulators of nuclear beta-catenin in C2C12, primary screen, imaging, WNT3A-conditioned medium, mouse C2C12, NPC library (AID 1117326; in the data active = nuclear beta-catenin stimulation mostly above about 4.2%, no sharp cut-off; inactive = mostly below about 10%). Conditions: stronger effect = higher value.
Assay [2] in a line: stimulators of insulin release from INS-1E, primary screen, cell-based, 5 mM glucose, NPC library (AID 1117329;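 active = compound raises insulin release from rat beta cells at 5 mM glucose, no numeric limit stated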). Conditions: rat INS-1E insulin secretion, at 10 µM, stronger effect = higher value.
Assay [3] in a line: growth inhibition of GSK3B-pretreated HCT116 cells – cell-based, CellTiter-Glo, 0.2 to 20 µM (AID 1117336;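 active = compounds lowering colon cancer cell viability after pretreatment blocking the GSK3B kinase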). Conditions: HCT116 viability after GSK3B inhibitor, at 20 µM, stronger effect = higher value.
Assay [4] can be described thus: inhibition of endothelial tube formation, primary screen, imaging, VEGF stimulated, CD31 staining, tube area, NPC library (AID 1117340;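 active = compound that reduces growth-factor-driven endothelial tube area in a mixed cell culture, no cutoff stated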). As to conditions: VEGF-stimulated ADSC/ECFC co-culture, at 10 µM, stronger effect = higher value.
A short description of assay [5]: glucagon-like peptide 1 release enhancers, primary assay, NCI-H716 cell line, NPC library (AID 1117341;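 active = compound raises GLP1 secretion from the human gut endocrine cells, with no numeric limit stated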). Conditions: NCI-H716 cells, at 10 µM, stronger effect = higher value.
Assay [6] is described as follows: HCT116 colon cancer cell growth inhibition, primary screen, CellTiter-Glo luminescence, NPC library (AID 1117342;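 active = compounds that lower survival of HCT116 colon cancer cells in the luminescence readout, no numeric limit stated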). As to conditions: at 20 µM (top of the series).
Assay [7] can be described thus: CellTiter-Glo luminescent readout of SW480 viability loss, NPC library primary (AID 1117343;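 active = compounds that lower viability of the colon cancer cells in the luminescence readout, with no numeric limit stated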). As to conditions: CellTiter-Glo luminescence; at 20 µM (top of the series). (In general: Cellular ATP, detected with luciferase, serves as a proxy for viable cell number.)
Assay [8] in a line: decreased DLD-1 cellular survival, CellTiter-Glo luminescent readout, NPC compound collection, primary HTS (AID 1117346;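 active = compounds that lower survival of DLD-1 colon cancer cells in the luminescence readout, no cutoff given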). As to conditions: DLD-1 viability, CellTiter-Glo luminescence; at 20 µM (top of the series).
A short description of assay [9]: differential killing of epithelial or mesenchymal cells, primary screen, imaging, PC-3E GFP, TEM4-18 mCherry, co-culture (AID 1345086;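 active = compounds killing one labelled cell type while sparing the other, by normalised counts and ratio limits, not self-fluorescent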;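 note: cells exposed to compound for 72 h before imaging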;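 for red/green cell ratio (normalised): normalised mesenchymal count divided by normalised epithelial count so high means epithelial killing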). Conditions: imaging cell counts, at 1 µM.
The nature of assay [10]: sensitizers of A549 cells to miR-34 induction, primary screen, imaging, A549 dox-inducible miR-34, nuclei and caspase counts (AID 1347080;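 active = compounds whose cell count with miR-34 switched on is under 0.7 times the count with it off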). As to conditions: A549 miR-34 inducible, Hoechst nuclei count, 48 h.
Assay [11] concerns the target NAD(+) hydrolase SARM1 (Homo sapiens) (UniProt Q6SZW1). As to the kind of experiment: SARM1 TIR NADase inhibitors, cell lysate, NAD-Glo luminescence (AID 1508614;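 active = compound whose remaining NAD level is above about 45 nM, limit read from the data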;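 note: higher remaining NAD means stronger inhibition of SARM1 NADase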). As to conditions: SAM-TIR HEK293T lysate NADase, at 1 µM, stronger effect = higher value.
The target of assay [12] is 6-phosphogluconate dehydrogenase, decarboxylating (Homo sapiens) (UniProt P52209). As to the kind of experiment: 6PGD enzyme inhibitors, primary screen, biochemical, human, recombinant enzyme, NADPH absorbance (AID 1159550;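 active = at least 20% inhibition of 6-phosphogluconate dehydrogenase activity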). Conditions: recombinant 6PGD, NADPH absorbance 341 nm; at 10 µM; stronger effect = higher value.
6-phosphogluconate dehydrogenase, decarboxylating (Homo sapiens), sequence (P52209 whole entry, looked up): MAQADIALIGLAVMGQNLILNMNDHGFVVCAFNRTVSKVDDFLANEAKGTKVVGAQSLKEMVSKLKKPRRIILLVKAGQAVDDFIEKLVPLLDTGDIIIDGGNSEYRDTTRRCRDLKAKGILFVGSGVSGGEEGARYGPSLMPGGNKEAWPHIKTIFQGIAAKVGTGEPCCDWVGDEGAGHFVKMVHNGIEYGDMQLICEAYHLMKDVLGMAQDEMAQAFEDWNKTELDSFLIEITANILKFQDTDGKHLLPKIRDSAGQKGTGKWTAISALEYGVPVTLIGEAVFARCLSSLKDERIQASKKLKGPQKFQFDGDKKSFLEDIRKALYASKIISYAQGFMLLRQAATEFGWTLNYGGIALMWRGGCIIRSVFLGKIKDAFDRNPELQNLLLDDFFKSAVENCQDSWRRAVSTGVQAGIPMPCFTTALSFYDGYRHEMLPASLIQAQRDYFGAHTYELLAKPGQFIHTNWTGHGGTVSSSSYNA
Assay [13] is described as follows: survival rescue of mitochondrial mutant cells in low glucose, primary screen, MELAS cybrids, Rieske KO mouse fibroblasts, CellTiter-Glo (AID 1508586;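 active = mean z-score across replicates of 1.96 or higher in either the MELAS or the Rieske mutant cell line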;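 note: z relative to plate mean and SD of compound and empty wells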).
The target in assay [14] is Mitogen-activated protein kinase 7 (Homo sapiens) (UniProt Q13164). In words: ERK5 transactivation activators in reporter cells, primary screen, cell-based, HTS (AID 1508626;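 active = luciferase signal above three times the same-plate solvent-only control wells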;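 note: luciferase driven by Gal4-ERK5 fusion binding five Gal4 sites before minimal TATA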). Conditions: HeLa Gal4-ERK5 transactivation, 18 h, at 5 µM, stronger effect = higher value.
Mitogen-activated protein kinase 7 (Homo sapiens), sequence (Q13164 whole entry, looked up, the tested form may be a part): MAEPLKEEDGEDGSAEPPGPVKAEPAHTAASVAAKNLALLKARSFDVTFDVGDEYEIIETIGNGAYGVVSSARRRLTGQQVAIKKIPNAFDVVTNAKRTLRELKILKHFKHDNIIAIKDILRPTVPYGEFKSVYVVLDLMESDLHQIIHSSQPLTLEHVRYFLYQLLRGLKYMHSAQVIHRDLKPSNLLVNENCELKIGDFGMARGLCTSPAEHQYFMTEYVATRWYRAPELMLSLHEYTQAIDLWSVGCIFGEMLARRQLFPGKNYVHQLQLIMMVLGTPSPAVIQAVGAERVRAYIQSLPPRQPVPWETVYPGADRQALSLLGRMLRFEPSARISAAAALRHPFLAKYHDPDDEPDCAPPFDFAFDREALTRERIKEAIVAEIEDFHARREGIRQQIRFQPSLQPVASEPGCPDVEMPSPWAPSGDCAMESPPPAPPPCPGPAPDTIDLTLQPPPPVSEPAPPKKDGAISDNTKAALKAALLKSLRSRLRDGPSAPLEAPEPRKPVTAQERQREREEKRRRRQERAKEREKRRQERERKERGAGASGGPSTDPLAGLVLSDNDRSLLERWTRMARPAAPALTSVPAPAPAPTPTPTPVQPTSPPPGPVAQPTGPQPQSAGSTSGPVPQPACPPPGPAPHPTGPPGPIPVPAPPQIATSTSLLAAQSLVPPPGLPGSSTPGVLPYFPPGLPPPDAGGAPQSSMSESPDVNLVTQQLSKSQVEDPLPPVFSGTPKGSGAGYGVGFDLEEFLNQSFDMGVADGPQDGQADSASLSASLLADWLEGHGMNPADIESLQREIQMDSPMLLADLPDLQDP
For a further assay, the system named is F380Y. In words: modulators of BK channel variants, profiling panel, selectivity assay, cell-based, U2OS BacMam, thallium flux, beta subunits (AID 1259406).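 Note: initial slope of Thallos dye fluorescence rise after thallium is added; log ratio against the mean of 0.3% DMSO vehicle wells on the same plate.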 Conditions: at 30 µM.
The next assay has as its system F380Y/beta2Delta. The assay is described as above. As to conditions: at 30 µM.
Assay [15] addresses Calcium-activated potassium channel subunit alpha-1 (Homo sapiens) + Leucine-rich repeat-containing protein 26 (Homo sapiens) (UniProt Q12791+Q2I0M4). Described as above. Conditions: F380Y/Slo1WT/gamma1, at 30 µM.
The subject of a further assay is R275C. Described as above. Conditions: at 30 µM.
In a further assay the test system is R275C/beta1. The description is as above. Conditions: at 30 µM.
Another assay concerns R275C/beta2Delta. The description is as above. As to conditions: at 30 µM.
Where [16] appears, read: stronger effect = lower value, cell number ratio, induced over uninduced.
[17] abbreviates: measured here: relative caspase fold change +Dox/-Dox.
The mark [18] stands for this setting: measured here: total cells with miR-34 induction, stronger effect = lower value.
Setting [19] is: measured here: total cells without miR-34 induction.
Setting [20] is: MELAS cybrid survival, CellTiter-Glo 48 h, stronger effect = higher value.
Where [21] appears, read: Rieske KO mouse fibroblast survival, CellTiter-Glo 72 h.

NAD(+) hydrolase SARM1 (Homo sapiens), sequence (Q6SZW1 whole entry, looked up): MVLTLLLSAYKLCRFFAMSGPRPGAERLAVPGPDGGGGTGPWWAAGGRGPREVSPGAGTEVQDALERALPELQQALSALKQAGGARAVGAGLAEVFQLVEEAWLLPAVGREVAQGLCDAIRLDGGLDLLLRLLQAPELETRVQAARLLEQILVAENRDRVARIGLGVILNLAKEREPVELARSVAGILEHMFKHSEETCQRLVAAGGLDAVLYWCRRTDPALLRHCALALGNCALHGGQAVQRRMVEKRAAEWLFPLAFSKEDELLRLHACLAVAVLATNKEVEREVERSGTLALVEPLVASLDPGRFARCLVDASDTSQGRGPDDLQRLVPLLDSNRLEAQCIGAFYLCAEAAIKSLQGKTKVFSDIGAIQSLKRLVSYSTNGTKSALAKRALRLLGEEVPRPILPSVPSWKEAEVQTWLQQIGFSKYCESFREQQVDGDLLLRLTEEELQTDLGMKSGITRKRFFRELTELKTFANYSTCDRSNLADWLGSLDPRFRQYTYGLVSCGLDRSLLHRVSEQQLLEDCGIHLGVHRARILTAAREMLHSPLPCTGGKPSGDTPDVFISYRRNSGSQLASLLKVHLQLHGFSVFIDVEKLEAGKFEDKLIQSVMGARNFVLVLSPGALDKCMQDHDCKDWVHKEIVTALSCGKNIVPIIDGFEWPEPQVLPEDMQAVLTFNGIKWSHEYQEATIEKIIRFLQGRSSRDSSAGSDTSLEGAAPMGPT
Calcium-activated potassium channel subunit alpha-1 (Homo sapiens) + Leucine-rich repeat-containing protein 26 (Homo sapiens), sequence (Q2I0M4 whole entry, looked up, one chain of several): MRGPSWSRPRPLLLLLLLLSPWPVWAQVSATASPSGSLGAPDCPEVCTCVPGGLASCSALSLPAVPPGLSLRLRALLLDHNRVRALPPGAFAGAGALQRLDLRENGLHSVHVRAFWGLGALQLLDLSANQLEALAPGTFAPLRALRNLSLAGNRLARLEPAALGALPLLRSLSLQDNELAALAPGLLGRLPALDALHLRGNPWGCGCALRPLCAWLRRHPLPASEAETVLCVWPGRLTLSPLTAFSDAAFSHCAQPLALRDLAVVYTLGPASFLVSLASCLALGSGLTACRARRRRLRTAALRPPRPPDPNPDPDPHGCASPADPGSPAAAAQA

Turning to `C[C@@H]1CC(=O)NN=C1c1ccc(NN=C(C#N)C#N)cc1`, the nuclear beta-catenin stimulation in assay [1] (at 10 µM) is 7.5% (inactive) and 2.8% (inactive); in [1] (stimulation, at 2 µM), 0% and -0.4%. The insulin secretion stimulation in [2] is -2.9% (inactive) and -1.5% (inactive). For the same molecule, in assay [3], the viability decrease was -8.85% (inactive) and 2.3% (inactive). Besides, the tube area decrease in assay [4] is 41.6% (active) and 22.4% (inactive). The GLP1 secretion stimulation in [5] is 1.1% (inactive) and -7% (inactive). The inhibition of viability in assay [6] was -20.6% (inactive) and 6.9% (inactive). The viability decrease (inhibition) in assay [7] is 30.7% (inactive) and -5.7% (inactive); in assay [8], 12.6% (inactive) and 21.9% (inactive). Besides, in [9] (actives lie on both sides, counts scaled to control wells, 1 = unselective), the red/green cell ratio (normalised) is 1.17 (inactive). The results for the normalised cell number in assay [9] (measured here: epithelial PC-3E GFP cell survival) and in assay [9] (measured here: mesenchymal TEM4-18 mCherry cell survival) were 1.03 and 1.21, respectively. Besides, the fold change in [10] (setting [16]) is 0.967 (inactive); in assay [10] (setting [17]), 0.752. In addition, the cell count in assay [10] (setting [18]) came out at 8720; in [10] (setting [19]), 9020. Besides, the remaining NAD in assay [11] is 10 nM (inactive).
As usually defined, the inhibition is the change of the read-out against control, counted positive when it falls. For the molecule `CC(=O)S[C@@H]1CC2=CC(=O)CC[C@]2(C)[C@H]2CC[C@@]3(C)[C@@H](CC[C@@]34CCC(=O)O4)[C@H]12`, the nuclear beta-catenin stimulation is 4.4% (inactive) in assay [1] (at 10 µM) and 2.4% in assay [1] (stimulation, at 2 µM). Besides, the insulin secretion stimulation in [2] was -2% (inactive). The viability decrease in assay [3] is -2% (inactive). Moreover, the tube area decrease in assay [4] was 17% (inactive). The GLP1 secretion stimulation in assay [5] was 2.4% (inactive). The inhibition of viability in [6] was 28.7% (inactive). The results for the viability decrease (inhibition) in [7] and in assay [8] were 41.7% (inactive) and 26.4% (inactive), respectively. In addition, the inhibition in assay [12] is 14.1% (inactive). Besides, the fold change in [10] (setting [16]) is 0.941 (inactive) and 0.878 (inactive) and 0.848 (inactive); in assay [10] (setting [17]), 1.96 and 1.1 and 1.66. In addition, the cell count was 8520 and 7420 and 8230 in assay [10] (setting [18]); 9050 and 8450 and 9710 in assay [10] (setting [19]). The z-score in [13] (setting [20]) was 0.887 (inactive) and 0.469 (inactive); in assay [13] (setting [21]), 0.325 and -0.236. In addition, in assay [11], the remaining NAD is 10 nM (inactive). The luciferase signal in [14] was 56 AU (inactive). In addition, the log fold change Tl+ flux is -0.00371 (inactive) in the assay with F380Y; -0.0301 (inactive) in the assay on F380Y/beta2Delta; 0.0238 (inactive) in assay [15]; 0.0437 (inactive) with R275C; 0.0449 (inactive) in the assay on R275C/beta1; 0.0485 (inactive) in the assay with R275C/beta2Delta.
Take `CC1(C)O[C@@H]2C[C@H]3[C@@H]4C[C@H](F)C5=CC(=O)C=C[C@]5(C)[C@H]4[C@@H](O)C[C@]3(C)[C@]2(C(=O)CO)O1`: the nuclear beta-catenin stimulation was -0.2% (inactive) in assay [1] (at 10 µM) and 1.6% in assay [1] (stimulation, at 2 µM). Moreover, the insulin secretion stimulation in assay [2] was 1.6% (inactive). Further, the viability decrease in [3] is -31.1% (inactive). For the same molecule, the tube area decrease in assay [4] was -14.6% (inactive). Moreover, the GLP1 secretion stimulation in assay [5] is -0.5% (inactive). Besides, the inhibition of viability in assay [6] is -1.83% (inactive). Also, the viability decrease (inhibition) in assay [7] is 15% (inactive); in assay [8] it was -3.1% (inactive). The inhibition in assay [12] was -16.5% (inactive). Further, the fold change was 1 (inactive) and 0.779 (inactive) in assay [10] (setting [16]); 1.38 and 0.877 in assay [10] (setting [17]). For the same molecule, the cell count in [10] (setting [18]) is 7820 and 5180; in assay [10] (setting [19]), 7800 and 6650. Besides, the results for the z-score in assay [13] (setting [20]) and in [13] (setting [21]) were -0.397 (inactive) and 0.665, respectively. For the same molecule, in assay [11], the remaining NAD is 10 nM (inactive). Besides, the luciferase signal in assay [14] was 344 AU (active). Also, the log fold change Tl+ flux was 0.00732 (inactive) in the assay on F380Y; -0.0212 (inactive) with F380Y/beta2Delta; -0.0123 (inactive) in assay [15]; 0.00271 (inactive) in the assay on R275C; -0.0113 (inactive) with R275C/beta1; -0.0208 (inactive) with R275C/beta2Delta.
